The whole screen tested about 58,000 compounds, of which about 100 (0.17%) were called active. Many of the other results were omitted from the sample, so actives are more common in it than they were. Unmarked numbers belong to inactive results. Cut-off read from the data, not from the text of the source: active = inhibition above about 45%; inactive = the rest. Where a SMILES comes first, the peptide text is derived from it. The star is where a group is joined. Bz = O=C(c1ccccc1)*

Chain of Procathepsin L (Homo sapiens) (P07711 114-288 limits assumed): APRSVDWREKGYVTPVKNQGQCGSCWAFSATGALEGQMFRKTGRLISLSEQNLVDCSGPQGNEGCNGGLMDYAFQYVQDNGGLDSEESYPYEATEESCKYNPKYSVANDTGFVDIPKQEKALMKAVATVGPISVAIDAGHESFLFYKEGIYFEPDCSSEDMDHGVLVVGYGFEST
Chain of Procathepsin L (Homo sapiens) (P07711 292-333 limits assumed): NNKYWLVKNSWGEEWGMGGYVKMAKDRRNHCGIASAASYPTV

The test has as its target Procathepsin L (Homo sapiens) (UniProt P07711). In words: inhibitors of human cathepsin L, biochemical (AID 460).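 Note: 0% = enzyme with no compound and 100% = no enzyme blank.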 To be noted: purified cathepsin L, fluorogenic substrate, fluorescence; hits give high values;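 tested at 10 µM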.
For the compound `CC(C)(C)c1cc(CN2CCN(CCC#N)CC2)cc(C(C)(C)C)c1O`, the inhibition (commonly the drop in the measured response relative to a control, in per cent) is 4.94%.

Consider `CCCc1cc(=O)[nH]c(SCC(=O)OCc2ccccc2)n1`, for which the inhibition was -7.39%.

In the case of `COc1ccc(-c2nc(CS(=O)CC(=O)NCc3ccccn3)c(C)o2)cc1` (stereo not given), the inhibition was 32.3%.

With `CC(C)CCNC(=O)CN(C(=O)Cn1nnc(-c2ccc(F)cc2)n1)C1CCCC1`, the inhibition was 12.4%.

`COc1ccc2occ(C(=O)c3ccc(N=C(C)N(C)C)cc3)c2c1`: the inhibition was 1.28%.

For the compound `CCCC1CC(C)(C(=O)Cn2[nH]c(=O)ccc2=O)OC1=O` (stereo not given), the inhibition is 3.89%.

As to `Cc1ccc(-c2cc(C(F)(F)F)n3nc(C(=O)N4CCCC4)cc3n2)cc1`, the inhibition is -2.27%.

For the compound `CCC(=O)Nc1ccc(C(=O)CSc2nnc(CNc3ccc(Cl)cc3)o2)cc1OC`, the inhibition was 9.8%.

In the case of `CN(C(=O)C1CCOC1)c1nnc(-c2cccnc2)s1` (stereo not given), the inhibition was 49.5% (active).

Take `O=C(CS(=O)(=O)c1cn(Cc2cccc(F)c2)c2ccccc12)N1CCCCC1`: the inhibition was 17.3%.

Regarding `CC(C)n1c(C(O)c2ccccc2)nc2ccccc21` (stereo not given), the inhibition was 2.15%.

As to `CCS(=O)(=O)N1CCN(C(=O)c2cccs2)CC1`, the inhibition was 3.99%.

For `CCn1c2c(c3ccc(OC)cc31)CCCC2=O`, the inhibition is -5.8%.

Regarding `CCN(CC)CCCNC(=O)c1cc(-c2cccc(Cl)c2)on1`, the inhibition is 10.3%.

On to `CCOC(=O)CCc1c(C)c2ccc(OCc3nn[nH]n3)c(C)c2oc1=O`, for which the inhibition was -20.7%.

For `C=CCOc1nc2c(c(=O)n(C)c(=O)n2C)n1Cc1ccc(Cl)cc1Cl`, the inhibition was 31.1%.

For `COC(=O)c1ccc(CN(c2ccccc2OC)S(=O)(=O)c2cccs2)o1`, the inhibition was 14%.

Turning to `COc1cc(-c2nn3c(-c4cccc(C)c4)nnc3s2)cc(OC)c1OC`, the inhibition is 0.7%.

Regarding `Clc1ccccc1CSc1nnc(-c2ccco2)c(-c2ccco2)n1`, the inhibition is 49.7% (active).

With `COCc1cc(C)nc(SCC(=O)Nc2cccc(C)c2)c1C#N`, the inhibition was 10.9%.

`COc1ccc(-c2nnc(SC(C)C#N)o2)cc1` (stereo not given): the inhibition was 9.86%.

As to `Cc1nnc(SCC(=O)N(C(C)C)C(C)C)nc1C`, the inhibition was 6.66%.

For `C=CCn1c(COc2ccccc2F)nnc1SCC(=O)N1CC(=O)Nc2ccccc21`, the inhibition was 2.58%.

For `Cc1cccc(N(CC(O)CN(C)C)S(=O)(=O)c2ccccc2)c1` (stereo not given), the inhibition is -0.65%.

For `CCOC(=O)c1ccc(COC(=O)c2cc(=O)[nH]c3ccccc23)o1`, the inhibition is 2.07%.

With `COc1ccc(-c2nnn(Cc3nc(N)nc(N4CCCCC4)n3)n2)cc1`, the inhibition is -3.62%.

Consider `COc1ccc(S(=O)(=O)Nc2ccc3c(c2)OCO3)cc1Cl`, for which the inhibition was 3.1%.

On to `O=C(NC12CC3CC(CC(C3)C1)C2)N1CCCC(CO)C1` (stereo not given), for which the inhibition was 2.74%.

Turning to `CC(C)c1ccc(OCC(O)Cn2cnc3ccccc32)cc1` (stereo not given), the inhibition is -5.57%.

Turning to `COCCn1c(=O)[nH]c2cc(C(=O)NCc3cccnc3)ccc2c1=O`, the inhibition was 1.59%.

Regarding `COc1ccccc1CNC(=O)C1CCN(S(C)(=O)=O)CC1`, the inhibition is 2.28%.

In the case of `CC(C)NS(=O)(=O)c1ccc(OCC(=O)Nc2ccc3c(c2)OCCO3)cc1`, the inhibition was 16.4%.

For `O=C(NCCCNC(=O)NC1CCCCC1)NC1CCCCC1`, the inhibition was 4.27%.

On to `CCCC(C(=O)NCc1ccco1)N(C(=O)CNS(=O)(=O)c1ccccc1)C1CCCC1` (stereo not given), for which the inhibition is 10.1%.

As to `CC(=O)Nc1nc(C)c(Cc2ccccc2)c(=O)[nH]1`, the inhibition is -7.6%.

For `c1ccc(-n2ncc3c2ncn2c(C4CCCCC4)nnc32)cc1`, the inhibition was 1.98%.

For the compound `CCn1cc(C(=O)NCc2ccc(OC)cc2OC)c(=O)c2ccc(C)nc21`, the inhibition is -0.88%.

With `CC(=O)N1C(=O)C2(Nc3ccccc3N2)c2ccccc21`, the inhibition was 1.65%.

Regarding `CN1c2ccccc2-c2nc3ccccc3n2C1c1ccco1` (stereo not given), the inhibition was -450%.

Turning to `CN(CCCC(=O)Nc1nccs1)S(=O)(=O)c1ccc(Cl)cc1`, the inhibition is -4.71%.

`Cc1cc(C)c(C(=O)CN2C(=O)CCC2=O)cc1C`: the inhibition is 5.02%.

Regarding `COc1ccccc1-c1cc(C(=O)N2CCCCC2)no1`, the inhibition was -3.35%.

For the compound `O=C(CCN1C(=O)C2C3C=CC(C3)C2C1=O)Nc1ccccc1F` (stereo not given), the inhibition was -4.07%.

On to `NC(=O)c1ccsc1NC(=O)c1ccco1`, for which the inhibition is 3.89%.

As to `CCN(Cc1ccccc1)C(=O)CSc1nc(C)cc2c1C(=O)OC2`, the inhibition was 5.38%.

`Fc1ccccc1OCCCCn1cncn1`: the inhibition was -6.79%.

On to `COc1ccc(OC)c2c(N)c(C#N)c(C(F)(F)C(F)(F)F)nc12`, for which the inhibition is -8.11%.

Take `COc1ccc(Cn2cccc(NC(=O)Nc3ccc(C#N)cc3)c2=O)cc1`: the inhibition is -10.3%.

On to `CCN(CC(=O)Nc1ccc2c(c1)OCCO2)Cc1cc(=O)oc2cc(C)c(C)cc12`, for which the inhibition was 0.7%.

As to `N#Cc1c(NC(=O)CCCN2C(=O)c3ccccc3C2=O)oc(-c2ccccc2)c1-c1ccccc1`, the inhibition was 4.96%.

For the compound `c1ccc(CSc2nnc(-c3ccco3)c(-c3ccco3)n2)cc1`, the inhibition was 10.8%.

Take `Cc1c(C(=O)N2CC(C)OC(C)C2)sc2nc(-c3ccccc3)cn12` (stereo not given): the inhibition was 23%.

Take `Cc1ccc(C2(c3ccc(C)cc3)NC(=O)N(Cc3c(C)noc3C)C2=O)cc1`: the inhibition was 13.3%.

Regarding `COc1ccc(C2CC(c3ccc(C)cc3)Nc3nc(N)nn32)cc1` (stereo not given), the inhibition was -0.09%.

Take `CC1CCN(Cc2nc3c(c(=O)n(C)c(=O)n3C)n2Cc2cccc3ccccc23)CC1`: the inhibition is 0.14%.

For the compound `CC(=O)Nc1ccc(S(=O)(=O)N2CCN(C3CCCCCCC3)CC2)cc1`, the inhibition is 7.05%.

Turning to `CCOc1cccc(C(=O)Nc2cccnc2)c1`, the inhibition is -6.37%.

Regarding `COc1ccccc1N1CCN(C(=O)c2cc(-c3ccc(Cl)c(Cl)c3)on2)CC1`, the inhibition was 1.59%.

As to `Cc1nc(-c2ccc(NC(=O)c3cccs3)cc2)cs1`, the inhibition was 6.73%.

On to `Cc1cc(NC(=O)c2cnn3cccnc23)n(-c2ccccc2)n1`, for which the inhibition is 1.38%.

As to `O=C(CCN1C(=O)COc2ccccc21)NCCCN1CCN(c2ccc(F)cc2)CC1`, the inhibition was 5.08%.

As to `c1ccc(-c2cn3cccnc3n2)cc1`, the inhibition is -283%.

Regarding `CCOC(=O)C1=C(C)NC(=O)N(C(C)=O)C1c1ccc(Cl)cc1` (stereo not given), the inhibition is 12.8%.

Regarding `CCOc1cc(C)c(Cl)cc1S(=O)(=O)n1nnc2ccccc21`, the inhibition is 3.04%.

For `COc1ccc(CCNC(=O)CSc2nnc(CNC(=O)c3cccs3)o2)cc1OC`, the inhibition is 3.37%.

For the compound `CCCCOc1ccc(-c2ncc(C(=O)OCC)c(N)n2)cc1`, the inhibition is 4.53%.

Consider `Nc1ccc(SCCN2C(=O)c3ccccc3C2=O)cc1`, for which the inhibition was 7.88%.

Regarding `CCOc1cccc(-c2nn3c(-c4ccccn4)nnc3s2)c1`, the inhibition was 20.7%.

Turning to `COC(=O)C1C(=O)CC(C)(O)C(C(=O)OC)C1c1ccc2c(c1)OCO2` (stereo not given), the inhibition was 11.2%.

For `C=CCn1c(=N)n(CC(O)COc2ccc(OC)cc2)c2ccccc21` (stereo not given), the inhibition is 0.78%.

`COc1cccc(N2C(=O)C3CCCN3C2c2ccc(F)cc2)c1` (stereo not given): the inhibition is -5.29%.

Turning to `CC(=O)Oc1ccc2c(C)c(CC(C)O)c(=O)oc2c1` (stereo not given), the inhibition is -70.3%.

Take `CCCC(=O)C1=C(N(C)c2ccccc2)CC(C)(C)C(C(=O)OC)C1=O` (stereo not given): the inhibition is -1.31%.

For the compound `COc1ccc2c(c1OC)C(=O)N(c1ncn[nH]1)C2`, the inhibition is 2.08%.

With `CCCOC(=O)CC1C(=O)NCCN1Cc1ccc(F)cc1` (stereo not given), the inhibition is -5.6%.

Consider `O=C(CN1C(=O)CCC1=O)Nc1ccc(S(=O)(=O)N2CCOCC2)cc1`, for which the inhibition was 5.22%.

Regarding `Cc1ccc2nc3n(c(=O)c2c1)CCC3`, the inhibition was 14.4%.

Turning to `O=C(CCCC(=O)N(CC(=O)NC1CCCC1)Cc1ccccc1Cl)Nc1ccccn1`, the inhibition was 9.21%.

On to `Cc1ccc(C2CC(c3cccc(Br)c3)n3nc(N)nc3N2)cc1` (stereo not given), for which the inhibition was 19.9%.

As to `CC1(C)Oc2ccc3ccc(=O)oc3c2/C(=C/NCCO)C1=O`, the inhibition is 14.3%.

On to `OC(COc1cccc2ccccc12)CN1CCN(c2ccccn2)CC1` (stereo not given), for which the inhibition was 7.74%.

In the case of `COc1ccc(C(=O)NCCc2ccc(S(N)(=O)=O)cc2)cc1OC`, the inhibition is 15.1%.

In the case of `CSCCC(NS(=O)(=O)/C=C/c1ccccc1)C(=O)N1CCC(C)CC1` (stereo not given), the inhibition is 7.86%.

With `Cc1noc(C)c1C(=O)NC(C)c1ccc2c(c1)OCO2` (stereo not given), the inhibition was 19.1%.

Turning to `Cc1ccc(C2CC(=O)NC(SCC(=O)OCc3ccccc3)=C2C#N)o1` (stereo not given), the inhibition was 1.51%.

As for `O=C(NC1CCCC1)c1ccc(Br)s1`, the inhibition was -2.98%.

With `Cc1cnc(C(=O)OCC(=O)Nc2ccc(Cl)cc2Cl)cn1`, the inhibition is -0.6%.

Regarding `CSc1cccc(NC(=O)C2CCCN2S(=O)(=O)c2ccc3c(c2)CCC(=O)N3)c1` (stereo not given), the inhibition is 7.66%.

`CC(=O)N1CC2(C)CN(C(C)=O)CC(C)(C1)C2=O`: the inhibition is -7.32%.

For the compound `COC(=O)c1cc(S(=O)(=O)NC2CCN(Cc3ccccc3)CC2)cn1C`, the inhibition is -7.14%.

Consider `CN(C(=O)c1ccno1)c1nnc(-c2cccnc2)s1`, for which the inhibition was -4.38%.

Regarding `Cc1cc(OCCN2CCCC2)ccc1C(C)C`, the inhibition is 3.61%.

For the compound `Cc1ccc(C)c(N(CC(=O)NCc2ccco2)C(=O)CCC(=O)Nc2ccccn2)c1`, the inhibition was -0.88%.

For `O=C(NC(Cc1ccccc1)C(=O)N1CCCC1C(=O)O)c1ccccc1` (stereo not drawn) (Bz-Phe-Pro-OH; configuration not given here), the inhibition is 17.6%.

For the compound `CC(=O)Oc1cc2c(C(=O)NCCN3CCOCC3)c(C)oc2c2ccccc12`, the inhibition is -9.79%.

`Cc1ccc(S(=O)(=O)n2nc(OC(=O)C(C)(C)C)cc2N)cc1`: the inhibition was 9.62%.

Turning to `COc1ccc(-c2ccnc(SCC(=O)N3CCOCC3)n2)cc1`, the inhibition was 11.9%.

Regarding `Cc1ccc(C(=O)Nc2ccc3c(c2)OCO3)cc1S(=O)(=O)N1CCCCC1`, the inhibition is 41.8%.

On to `Cc1nnc(NC(=O)CSc2nccn2-c2cccc(C)c2C)s1`, for which the inhibition is 3.56%.

For the compound `N#Cc1c(N)n(CCOC(=O)c2ccc(Cl)cc2)c2nc3ccccc3nc12`, the inhibition was -4.03%.

Consider `COC(=O)C(C)C1Sc2ccccc2NC1=O` (stereo not given), for which the inhibition was -1.59%.

`CCC(=O)Nc1nc(OC)cc(OC)n1`: the inhibition is -4.97%.

Consider `O=C(NCC1CCCO1)C(C(=O)c1ccccc1)n1cc(Cl)ccc1=O` (stereo not given), for which the inhibition was -10.2%.

On to `O=c1cccc(-c2ccc(Br)cc2)o1`, for which the inhibition was 11.7%.

On to `CCOC(=O)c1ccc(NC(=O)CSc2nnc(COc3ccccc3OC)n2C)cc1`, for which the inhibition was -5.46%.

The values above are taken from PubChem BioAssay AID460 (PCMD, 2006).
